# Assay results published in article PMC11062922 (Nature Chemical Biology, 2023).
# Read-outs that look alike come from different tables or passages of the source.
# How the values were obtained:
# ABL1 = test system: ABL1; design: species or system human, MV4-11 + K-562 + COLO205 + SK-N-BE2 + OVCAR-8; conditions: read-out: apparent Kd, n = 1
# ABL2 = test system: ABL2; design: species or system human, MV4-11 + K-562 + COLO205 + SK-N-BE2 + OVCAR-8; conditions: read-out: apparent Kd, n = 1
# BCR = test system: BCR; design: species or system human, MV4-11 + K-562 + COLO205 + SK-N-BE2 + OVCAR-8; conditions: read-out: apparent Kd, n = 1
# FYN = test system: FYN; design: species or system human, MV4-11 + K-562 + COLO205 + SK-N-BE2 + OVCAR-8; conditions: read-out: apparent Kd, n = 1
# GAK = test system: GAK; design: species or system human, MV4-11 + K-562 + COLO205 + SK-N-BE2 + OVCAR-8; conditions: read-out: apparent Kd, n = 1
# LCK = test system: LCK; design: species or system human, MV4-11 + K-562 + COLO205 + SK-N-BE2 + OVCAR-8; conditions: read-out: apparent Kd, n = 1
# RIPK3 = test system: RIPK3; design: species or system human, MV4-11 + K-562 + COLO205 + SK-N-BE2 + OVCAR-8; conditions: read-out: apparent Kd, n = 1
# TNK1 = test system: TNK1; design: species or system human, MV4-11 + K-562 + COLO205 + SK-N-BE2 + OVCAR-8; conditions: read-out: apparent Kd, n = 1
# YES1 = test system: YES1; design: species or system human, MV4-11 + K-562 + COLO205 + SK-N-BE2 + OVCAR-8; conditions: read-out: apparent Kd, n = 1
# CLK1 = test system: CLK1; design: species or system human, MV4-11 + K-562 + COLO205 + SK-N-BE2 + OVCAR-8; conditions: read-out: apparent Kd; compound concentrations:100 nM and 1000 nM (sheet 'Samples'); n = 1
# CSNK2A1;CSNK2A3 = test system: CSNK2A1;CSNK2A3; design: species or system human, MV4-11 + K-562 + COLO205 + SK-N-BE2 + OVCAR-8; conditions: read-out: apparent Kd; compound concentrations:100 nM and 1000 nM (sheet 'Samples'); n = 1
# CSNK2A2 = test system: CSNK2A2; design: species or system human, MV4-11 + K-562 + COLO205 + SK-N-BE2 + OVCAR-8; conditions: read-out: apparent Kd; compound concentrations:100 nM and 1000 nM (sheet 'Samples'); n = 1
# PTK6 = test system: PTK6; design: species or system human, MV4-11 + K-562 + COLO205 + SK-N-BE2 + OVCAR-8; conditions: read-out: apparent Kd, n = 1
# HCK = test system: HCK; design: species or system human, MV4-11 + K-562 + COLO205 + SK-N-BE2 + OVCAR-8; conditions: read-out: apparent Kd, compound concentrations: 100 nM and 1000 nM (sheet 'Samples'), n = 1
# RET = test system: RET; design: species or system human, MV4-11 + K-562 + COLO205 + SK-N-BE2 + OVCAR-8; conditions: read-out: apparent Kd, n = 1
# RIPK2 = test system: RIPK2; design: species or system human, MV4-11 + K-562 + COLO205 + SK-N-BE2 + OVCAR-8; conditions: read-out: apparent Kd, n = 1
# CLK4 = test system: CLK4; design: species or system human, MV4-11 + K-562 + COLO205 + SK-N-BE2 + OVCAR-8; conditions: read-out: apparent Kd; compound concentrations:100 nM and 1000 nM (sheet 'Samples'); n = 1
# Q6ZSR9 = Q6ZSR9 (human, UniProt Q6ZSR9); design: species or system MV4-11 + K-562 + COLO205 + SK-N-BE2 + OVCAR-8; conditions: read-out: apparent Kd; compound concentrations:100 nM and 1000 nM (sheet 'Samples'); n = 1
# Q6ZSR9, sequence (Q6ZSR9 whole entry, looked up): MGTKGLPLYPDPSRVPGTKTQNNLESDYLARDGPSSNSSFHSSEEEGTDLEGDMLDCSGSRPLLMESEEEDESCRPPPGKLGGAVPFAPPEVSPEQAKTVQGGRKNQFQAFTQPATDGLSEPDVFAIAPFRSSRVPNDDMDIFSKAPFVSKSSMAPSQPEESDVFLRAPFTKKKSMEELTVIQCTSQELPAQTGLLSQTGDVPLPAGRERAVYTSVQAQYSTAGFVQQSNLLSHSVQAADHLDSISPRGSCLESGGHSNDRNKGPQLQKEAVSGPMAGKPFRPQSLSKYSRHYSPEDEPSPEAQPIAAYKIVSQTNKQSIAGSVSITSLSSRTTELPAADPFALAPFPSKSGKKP
# [1] = compound concentrations:100 nM and 1000 nM (sheet 'Samples')
compound,measurement,setting,value
CC(C)c1nc(-c2ccc(F)c(NS(=O)(=O)c3c(F)cccc3F)c2)c(-c2ccnc(Nc3ccc(N4CCOCC4)nc3)n2)s1 [GSK1804250A],potency estimated from few doses,ABL1; [1],970 nM
same,potency estimated from few doses,ABL2; [1],126 nM
same,potency estimated from few doses,BCR; [1],954 nM
same,potency estimated from few doses,FYN; [1],944 nM
same,potency estimated from few doses,GAK; [1],600 nM
same,potency estimated from few doses,LCK; [1],342 nM
same,potency estimated from few doses,RIPK3; [1],2130 nM
same,potency estimated from few doses,TNK1; [1],328 nM
same,potency estimated from few doses,YES1; [1],679 nM
Nc1nc(N)c2nc(-c3ccccc3)[nH]c2n1 [SKF-12778],potency estimated from few doses,CLK1,1150 nM
same,potency estimated from few doses,CSNK2A1;CSNK2A3,1350 nM
same,potency estimated from few doses,CSNK2A2,1100 nM
same,potency estimated from few doses,PTK6; [1],1150 nM
same,potency estimated from few doses,YES1; [1],1040 nM
NS(=O)(=O)CCc1cccc(Nc2nccc(-c3c(-c4cccc(NC(=O)c5c(F)cccc5F)c4)nn4ccccc34)n2)c1 [GSK336735A],potency estimated from few doses,"ABL2; compound concentrations: 100 nM and 1000 nM (sheet 'Samples'), CATDS: 7.5550907623065294E-2",635 nM
same,potency estimated from few doses,"FYN; compound concentrations: 100 nM and 1000 nM (sheet 'Samples'), CATDS: 5.89205391615404E-2",1140 nM
same,potency estimated from few doses,HCK; CATDS: 9.1712833747147296E-2,439 nM
same,potency estimated from few doses,"LCK; compound concentrations: 100 nM and 1000 nM (sheet 'Samples'), CATDS: 8.1556930046594894E-2",546 nM
same,potency estimated from few doses,"RET; compound concentrations: 100 nM and 1000 nM (sheet 'Samples'), CATDS: 0.15467463345214499",196 nM
same,potency estimated from few doses,"RIPK3; compound concentrations: 100 nM and 1000 nM (sheet 'Samples'), CATDS: 7.11931563666406E-2",719 nM
same,potency estimated from few doses,"TNK1; compound concentrations: 100 nM and 1000 nM (sheet 'Samples'), CATDS: 8.7840058842797303E-2",475 nM
same,potency estimated from few doses,"YES1; compound concentrations: 100 nM and 1000 nM (sheet 'Samples'), CATDS: 0.104182093569698",354 nM
Cn1cc(-c2ccc3c(c2)CCN3C(=O)Cc2cccc(Cl)c2)c2c(N)ncnc21 [GSK2606590A],potency estimated from few doses,"ABL1; compound concentrations: 100 nM and 1000 nM (sheet 'Samples'), CATDS: 0.26932988266552799",1720 nM
CS(=O)(=O)Cc1ccc(Nc2nccc(-c3c(-c4cccc(NC(=O)c5c(F)cccc5F)c4)nn4ccccc34)n2)cc1 [GSK323543A],potency estimated from few doses,"ABL2; compound concentrations: 100 nM and 1000 nM (sheet 'Samples'), CATDS: 7.35852808685315E-2",971 nM
same,potency estimated from few doses,HCK; CATDS: 9.4870937315331097E-2,576 nM
same,potency estimated from few doses,"LCK; compound concentrations: 100 nM and 1000 nM (sheet 'Samples'), CATDS: 7.3424400867348402E-2",976 nM
same,potency estimated from few doses,"RET; compound concentrations: 100 nM and 1000 nM (sheet 'Samples'), CATDS: 0.14439255275757601",289 nM
same,potency estimated from few doses,"RIPK3; compound concentrations: 100 nM and 1000 nM (sheet 'Samples'), CATDS: 7.2905332862385097E-2",992 nM
same,potency estimated from few doses,"TNK1; compound concentrations: 100 nM and 1000 nM (sheet 'Samples'), CATDS: 0.144635692896082",288 nM
same,potency estimated from few doses,"YES1; compound concentrations: 100 nM and 1000 nM (sheet 'Samples'), CATDS: 0.11796638249333601",395 nM
CC(=O)N1CCN(c2ccc(Nc3nccc(-c4sc(C(C)C)nc4-c4cccc(NS(=O)(=O)c5ccccc5)c4)n3)cn2)CC1 [GSK1645872A],potency estimated from few doses,"ABL1; compound concentrations: 100 nM and 1000 nM (sheet 'Samples'), CATDS: 2.9890665121479899E-2",746 nM
same,potency estimated from few doses,"ABL2; compound concentrations: 100 nM and 1000 nM (sheet 'Samples'), CATDS: 6.8030281480511795E-2",166 nM
same,potency estimated from few doses,"BCR; compound concentrations: 100 nM and 1000 nM (sheet 'Samples'), CATDS: 2.6881466096611999E-2",991 nM
same,potency estimated from few doses,"GAK; compound concentrations: 100 nM and 1000 nM (sheet 'Samples'), CATDS: 3.3630312969228401E-2",566 nM
same,potency estimated from few doses,"LCK; compound concentrations: 100 nM and 1000 nM (sheet 'Samples'), CATDS: 2.6338913401390801E-2",1050 nM
same,potency estimated from few doses,"RIPK2; compound concentrations: 100 nM and 1000 nM (sheet 'Samples'), CATDS: 3.4620572917050799E-2",532 nM
same,potency estimated from few doses,"RIPK3; compound concentrations: 100 nM and 1000 nM (sheet 'Samples'), CATDS: 4.0939196436341502E-2",381 nM
same,potency estimated from few doses,"TNK1; compound concentrations: 100 nM and 1000 nM (sheet 'Samples'), CATDS: 4.1915160463804002E-2",364 nM
same,potency estimated from few doses,"YES1; compound concentrations: 100 nM and 1000 nM (sheet 'Samples'), CATDS: 4.4721674656853803E-2",324 nM
CNc1nccc(-c2c(-c3ccc(F)cc3)ncn2C2CCN(C)CC2)n1 [SB-222903],potency estimated from few doses,ABL2; [1],389 nM
same,potency estimated from few doses,CLK1,808 nM
same,potency estimated from few doses,RIPK2; [1],433 nM
Cc1ccc(O)cc1Nc1ccnc2ccc(C(C)(C)C)cc12 [GW856805X],potency estimated from few doses,"ABL1; compound concentrations: 100 nM and 1000 nM (sheet 'Samples'), CATDS: 2.7380804690978401E-2",1400 nM
same,potency estimated from few doses,"ABL2; compound concentrations: 100 nM and 1000 nM (sheet 'Samples'), CATDS: 3.3299960088100697E-2",317 nM
same,potency estimated from few doses,"BCR; compound concentrations: 100 nM and 1000 nM (sheet 'Samples'), CATDS: 4.5684736172067801E-2",79.1 nM
same,potency estimated from few doses,"FYN; compound concentrations: 100 nM and 1000 nM (sheet 'Samples'), CATDS: 4.6328072424656697E-2",75.5 nM
same,potency estimated from few doses,"GAK; compound concentrations: 100 nM and 1000 nM (sheet 'Samples'), CATDS: 4.7417196878279499E-2",70 nM
same,potency estimated from few doses,"PTK6; compound concentrations: 100 nM and 1000 nM (sheet 'Samples'), CATDS: 2.9493928233546299E-2",718 nM
same,potency estimated from few doses,"RET; compound concentrations: 100 nM and 1000 nM (sheet 'Samples'), CATDS: 4.15605904174959E-2",111 nM
same,potency estimated from few doses,"RIPK2; compound concentrations: 100 nM and 1000 nM (sheet 'Samples'), CATDS: 0.10546216310876699",11.1 nM
same,potency estimated from few doses,"RIPK3; compound concentrations: 100 nM and 1000 nM (sheet 'Samples'), CATDS: 3.0648006837875299E-2",540 nM
Cl.Cn1c(=O)c(Cc2ccc(F)cc2F)cc2cnc(NC3CCOCC3)nc21 [RO3308757-001],potency estimated from few doses,ABL1; [1],1760 nM
same,potency estimated from few doses,ABL2; [1],513 nM
same,potency estimated from few doses,BCR; [1],477 nM
same,potency estimated from few doses,CLK1,779 nM
same,potency estimated from few doses,CLK4,1110 nM
same,potency estimated from few doses,GAK; [1],434 nM
same,potency estimated from few doses,LCK; [1],1220 nM
same,potency estimated from few doses,Q6ZSR9,1840 nM
same,potency estimated from few doses,RET; [1],877 nM
same,potency estimated from few doses,TNK1; [1],177 nM
same,potency estimated from few doses,YES1; [1],805 nM
